Out of some 5,500 compounds screened, about 2,000 (36%) were called active. Another 18% or so got no clear call; they are omitted. No stated cut-off is given here; in the data, active means normalized growth mostly below about 0.91 (no sharp cut-off); inconclusive means no clear call, values can overlap the other calls; inactive means mostly above about 0.92. Some of the results follow.
Assay: chemical genetic growth profiling, strain panel (AID 1159580);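 further: tested at 20 µM; growth read once vehicle control cultures reached saturation at 30 °C; 1 = growth at the plate median or of vehicle wells; lower values mean less growth of the strain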
Details: S. cerevisiae deletion strains, growth OD

Measured: normalized growth

CNC(=O)[C@H]1O[C@@H](n2cnc3c(NCc4ccc(I)cc4)nc(Cl)nc32)[C@H](O)[C@@H]1O
inactive: locus YAL013W, strain DEP1, active compounds read low 0.986 | locus YAL040C, strain CLN3, active compounds read low 0.939 | locus YCL061C, strain MRC1 (second series), active compounds read low 0.996 | locus YDR150W, strain NUM1, active compounds read low 1 | locus YDR363W, strain ESC2, active compounds read low 0.944 | locus YER002W, strain NOP16, active compounds read low 0.97 | locus YGR078C, strain PAC10, active compounds read low 0.99 | locus YJR075W, strain HOC1, active compounds read low 0.999 | locus YMR263W, strain SAP30, active compounds read low 0.995 | locus YMR307W, strain GAS1, active compounds read low 1 | locus YNL128W, strain TEP1, active compounds read low 0.981 | locus YNL175C, strain NOP13, active compounds read low 0.962 | locus YNL197C, strain WHI3, active compounds read low 0.98 | locus YNL224C, strain SQS1, active compounds read low 0.997 | locus YNL322C, strain KRE1, active compounds read low 0.972 | locus YOR083W, strain WHI5 (second series), active compounds read low 0.918 | locus YPL055C, strain LGE1, active compounds read low 0.937

— PubChem BioAssay AID1159580 (chemical genetic matrix, 2015)
